The results in this text go back to PubChem BioAssay (NCI).

Some test systems named below: SK-MEL-2 melanoma; EKVX NSCLC; SN12C renal; UO-31 renal; TK-10 renal; A498 renal; CCRF-CEM leukemia; MOLT-4 leukemia; SR leukemia; RPMI-8226 leukemia; OVCAR-8 ovarian; OVCAR-5 ovarian; OVCAR-4 ovarian; SK-OV-3 ovarian; IGROV1 ovarian; OVCAR-3 ovarian; HS 578T breast; NCI/ADR-RES ovarian.
What all share (assay): NCI-60 one-dose screen, 48 h (100 = growth as untreated, 0 = no growth, -100 = all killed)
Holding throughout (conditions): 10 µM unless noted

This is part of a sample that, as a whole, favours compounds with a hit. Of some 83,000 tested, about 20% had one in any assay.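 Cells were grown in 96-well plates and exposed to the test compound at a single concentration for 48 hours; results are reported as percent growth, with values below 10 considered active.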 A number with no mark means an inactive call. Activity calls are given as the source filed them.

With `COc1cc(C(=O)NNC(=O)c2ccccc2O)cc(OC)c1OC`, the growth is 80.2% with SK-MEL-2 melanoma; 103% with EKVX NSCLC; 98.4% with SN12C renal; 74.3% in the assay with UO-31 renal; 85.6% in the assay with TK-10 renal; 75.8% in the assay on A498 renal. The growth with CCRF-CEM leukemia is 89.4%; in the assay on MOLT-4 leukemia, 74.6%; in the assay with SR leukemia, 77.8%; in the assay on RPMI-8226 leukemia, 86.8%; with OVCAR-8 ovarian, 82.9%; in the assay with OVCAR-5 ovarian, 103%. In addition, the growth was 110% with OVCAR-4 ovarian; 87.8% in the assay on SK-OV-3 ovarian; 98.8% in the assay on IGROV1 ovarian; 109% in the assay with OVCAR-3 ovarian; 95.1% with HS 578T breast; 94.5% in the assay on NCI/ADR-RES ovarian.
For the molecule `CC(=O)CC/C=C(\C)[C@H](O)[C@H](C)C(=O)O[C@H]1C[C@H](C)C=C2C=C[C@@]3(C)O[C@@H](O)CC(=O)[C@]3(C)[C@H]21`, the growth is -59.7% (active) with SK-MEL-2 melanoma; -28.8% (active) in the assay with EKVX NSCLC; -11.5% (active) in the assay with SN12C renal; -28.6% (active) in the assay on UO-31 renal; -27.4% (active) in the assay on TK-10 renal; -66.2% (active) with A498 renal. Besides, the growth was 4.28% (active) with CCRF-CEM leukemia; -7.91% (active) in the assay on MOLT-4 leukemia; 0.335% (active) with SR leukemia; -18.5% (active) with RPMI-8226 leukemia; -14.7% (active) with OVCAR-8 ovarian; -10% (active) with OVCAR-5 ovarian. The growth with OVCAR-4 ovarian is -21.9% (active); in the assay on SK-OV-3 ovarian, -25.5% (active); with IGROV1 ovarian it was -17.7% (active); with OVCAR-3 ovarian, -46.4% (active); in the assay with HS 578T breast, -10.1% (active); in the assay with NCI/ADR-RES ovarian, 0.0427% (active).
Take `COc1ccc(-c2nnc(SCC(=O)Nc3ccc(C(=O)/C=C/c4ccccc4)cc3)o2)cc1OC`: the growth was 98% in the assay with SK-MEL-2 melanoma; 100% with EKVX NSCLC; 103% in the assay with SN12C renal; 83.9% in the assay on UO-31 renal; 96.1% in the assay with TK-10 renal; 95.7% with A498 renal. The growth in the assay with CCRF-CEM leukemia was 102%; in the assay with MOLT-4 leukemia, 89.1%; in the assay with SR leukemia, 88.1%; in the assay with RPMI-8226 leukemia, 70.5%; in the assay on OVCAR-8 ovarian, 98.8%; in the assay with OVCAR-5 ovarian it was 106%. For the same molecule, the growth was 101% with OVCAR-4 ovarian; 109% with SK-OV-3 ovarian; 103% with IGROV1 ovarian; 105% in the assay on OVCAR-3 ovarian; 110% in the assay on HS 578T breast; 93.5% with NCI/ADR-RES ovarian.
In the case of `Nc1nccc(=S)[nH]1`, the growth with SK-MEL-2 melanoma is 97.7%; in the assay on EKVX NSCLC it was 101%; with SN12C renal, 101%; with UO-31 renal it was 98.3%; in the assay with TK-10 renal, 95.6%; with A498 renal, 108%. Besides, the growth with CCRF-CEM leukemia is 113%; in the assay on MOLT-4 leukemia it was 92.8%; with SR leukemia it was 87.1%; with RPMI-8226 leukemia, 96.6%; with OVCAR-8 ovarian it was 104%; with OVCAR-5 ovarian, 111%. Besides, the growth in the assay on OVCAR-4 ovarian is 114%; with SK-OV-3 ovarian, 102%; in the assay on IGROV1 ovarian, 107%; in the assay on OVCAR-3 ovarian, 109%; with HS 578T breast, 103%; in the assay on NCI/ADR-RES ovarian it was 107%.
For `CCOC(=O)C1=C(N)Oc2cc(OC)ccc2C1c1ccc(F)c(F)c1` (centres undefined), the growth in the assay with SK-MEL-2 melanoma is 11.8%; in the assay with EKVX NSCLC, 40.1%; in the assay with SN12C renal, 47.1%; with UO-31 renal it was 44.2%; with TK-10 renal, 63.3%; in the assay with A498 renal, 4.52% (active). In addition, the growth in the assay on CCRF-CEM leukemia was 20.4%; in the assay on MOLT-4 leukemia, 28.6%; in the assay on SR leukemia, 12.7%; with RPMI-8226 leukemia, 6.63% (active); in the assay with OVCAR-8 ovarian, 36%; in the assay on OVCAR-5 ovarian, 56.9%. Also, the growth in the assay with OVCAR-4 ovarian was 69.4%; in the assay with SK-OV-3 ovarian, 22.8%; in the assay on IGROV1 ovarian, 54.1%; in the assay with OVCAR-3 ovarian, 17.7%; in the assay on HS 578T breast it was 28.4%; in the assay with NCI/ADR-RES ovarian, 25.5%.
`CC(C)(C)C(=O)Nc1nc2c(s1)CCc1ccn(S(=O)(=O)c3ccccc3)c1-2`: the growth in the assay with SK-MEL-2 melanoma is 81.8%; with EKVX NSCLC, 87.7%; in the assay with SN12C renal, 112%; with UO-31 renal it was 62.7%; with TK-10 renal, 82.1%; in the assay on A498 renal, 101%. In addition, the growth in the assay on CCRF-CEM leukemia was 92.9%; in the assay on MOLT-4 leukemia, 70.8%; in the assay with SR leukemia, 83.1%; in the assay with RPMI-8226 leukemia, 78.6%; in the assay on OVCAR-8 ovarian, 100%; in the assay on OVCAR-5 ovarian it was 97.7%. The growth with OVCAR-4 ovarian is 95.2%; with SK-OV-3 ovarian, 96.1%; with IGROV1 ovarian, 97.3%; with OVCAR-3 ovarian, 95.3%; with HS 578T breast it was 98.6%; in the assay with NCI/ADR-RES ovarian, 85.7%.
Consider `CCCCCC/C=N/Nc1ccc([N+](=O)[O-])cn1`, for which the growth in the assay with SK-MEL-2 melanoma was 89.6%; with EKVX NSCLC, 101%; in the assay with SN12C renal it was 110%; with UO-31 renal, 84.6%; in the assay on TK-10 renal, 94.8%; with A498 renal it was 103%. Besides, the growth is 100% in the assay with CCRF-CEM leukemia; 103% in the assay with MOLT-4 leukemia; 89.4% in the assay with SR leukemia; 105% with RPMI-8226 leukemia; 110% with OVCAR-8 ovarian; 100% with OVCAR-5 ovarian. Besides, the growth in the assay on OVCAR-4 ovarian is 118%; in the assay with SK-OV-3 ovarian, 81.1%; in the assay with IGROV1 ovarian it was 105%; in the assay with OVCAR-3 ovarian, 103%; with HS 578T breast it was 108%; in the assay on NCI/ADR-RES ovarian it was 102%.
Turning to `S=C=NP1(N=C=S)=NP(N=C=S)(N=C=S)=NP(N=C=S)(N=C=S)=NP(N=C=S)(N=C=S)=N1` (centres undefined), the growth with SK-MEL-2 melanoma is 95.8%; with EKVX NSCLC, 95%; with SN12C renal it was 102%; in the assay on UO-31 renal it was 77.3%; in the assay on TK-10 renal, 110%; with A498 renal it was 118%. In addition, the growth with CCRF-CEM leukemia is 105%; in the assay on MOLT-4 leukemia, 57.9%; with SR leukemia it was 88.8%; in the assay on RPMI-8226 leukemia it was 103%; with OVCAR-8 ovarian, 95.6%; with OVCAR-5 ovarian, 107%. Moreover, the growth in the assay with OVCAR-4 ovarian is 96.7%; in the assay with SK-OV-3 ovarian, 84.3%; with IGROV1 ovarian, 97.9%; in the assay with OVCAR-3 ovarian, 112%; in the assay with HS 578T breast, 98.5%; in the assay on NCI/ADR-RES ovarian, 107%.
